# According to PubChem BioAssay (Tox21):
# Several values for one entry are separate records, joined by “and”; a condition that tells them apart may be missing. Equal entries are not always repeated. Records with an inconclusive call do not appear. Where a call stands in place of a potency, no number is given. Where a structure was tested more than once in an assay, its records may differ in their call. Activity calls are given as the source filed them. Calls come from the whole dose curve; as a rule, active = well fitted activation curve with a large enough effect in the repeat runs; inconclusive = weak or mixed curves; inactive = flat fitted curve, though single readings scatter.
# Test: A CellTox Green Cytotoxicity Assay to monitor cytotoxicity in HEK293 cells - 32 hour (AID 1224881); note: nearly all actives have a fitted effect of over 40% in size
# Details: CellTox Green fluorescence; series mostly up to 76.8 µM; cytotoxicity increase: at the top concentration
# Source text: National Center for Advancing Translational Sciences [NCATS]
# NIH Chemical Genomics Center [NCGC]
# U.S. Environmental Protection Agency [EPA]
# National Institutes of Environmental Health Sciences [NIEHS]
# National Toxicology Program [NTP]
# Cell-based models are critical for drug discovery. Determining the natural cytotoxic effects resulting from test compounds is an essential research activity. A CellTox Green Cytotoxicity Assay to monitor cytotoxicity in real time of continues cell culture during 40 hours of the compound treatment was used to screen Tox21 10K library compounds in Hek293 cells. CellTox Green Cytotoxicity Assay is a nonlytic, homogeneous, biofluorescent method to measure cytotoxicity in cell culture after experimental manipulation. The assay system uses a proprietary asymmetric cyanine dye that is excluded from viable cells but preferentially stains the dead cell's DNA. […] Viable cells produce no appreciable increases in fluorescence. Therefore, the fluorescence signal produced by the binding interaction with dead cell DNA is proportional to cytotoxicity.
# The mixture of Hek293 cell suspension and reagents were dispensed at 600cells/6 ul/well in 1536-well tissue culture treated black solid bottom plates using a Multidrop dispenser. After the assay plates were incubated at a 37 C/5% CO2 incubator for 5 hours, 23 nL of compounds dissolved in DMSO, positive and negative controls was transferred to the assay plate by a pintool work station. The plates were incubated at 37 C for 40 hours. The fluorescence intensity were measured at 0h, 8h, 16h, 24h, 32h and 40h time points using ViewLux plate reader during compound treatment.
# Potency is the fitted concentration of half-maximal effect.
Structure (SMILES),Potency,cytotoxicity increase
C=C(C)C(=O)OCC(CC)(COC(=O)C(=C)C)COC(=O)C(=C)C,inactive and 42.9 µM (active),–
Cc1cc(Cc2ccc(N)c(C)c2)ccc1N,inactive,–
COC(=O)c1ccccc1O,inactive,–
CC1(C)CC(N=C=O)CC(C)(CN=C=O)C1 (stereo not given),–,-10.4% (inactive)
Cc1cc(=O)[nH]c(C(C)C)n1,inactive,–
CCCCCCOC(C)=O,inactive,–
CCCCC(CC)COC(=O)CCCCCCCC(=O)OCC(CC)CCCC (stereo not given),54.9 µM (active) and inactive,–
Cc1cc(O)c2c(c1)C(=O)c1cc(O)cc(O)c1C2=O,inactive,–
NCCNCCNCCNCCN,inactive,–
CCC(=O)O,inactive,–
CCCCCCCCC,inactive,–
Oc1ccc(OCc2ccccc2)cc1,–,-3.98% [at 35.3 µM] (inactive)
C/C=C(C)/C=C/C=C(C)C,inactive,–
Oc1c(Cl)cc(Cl)c(Cl)c1Cl,inactive,–
Clc1cc(Cl)c(Cl)cc1Cl,inactive,–
C=C1C2CCC(C2)C1(C)C (stereo not given),inactive,–
O=[N+]([O-])C(CO)(CO)CO,inactive,–
CC1(C)O[C@@H]2C[C@H]3[C@@H]4C[C@H](F)C5=CC(=O)CC[C@]5(C)[C@H]4[C@@H](O)C[C@]3(C)[C@]2(C(=O)CO)O1,–,1.6% [at 35.3 µM] (inactive)
CCCCCCC(C)(C)S,inactive,–
C[C@@H]1O[C@@H](OC[C@H]2O[C@@H](Oc3c(-c4ccc(O)c(O)c4)oc4cc(O)cc(O)c4c3=O)[C@H](O)[C@@H](O)[C@@H]2O)[C@H](O)[C@H](O)[C@H]1O,inactive,–

Structure (SMILES),Potency,cytotoxicity increase
Nc1nc2ncc(CNc3ccc(C(=O)N[C@@H](CCC(=O)O)C(=O)O)cc3)nc2c(=O)[nH]1,inactive,–
Cc1cc(NS(=O)(=O)c2ccc(N)cc2)no1,inactive,–
O=C(c1ccc(O)cc1)c1ccc(O)cc1O,inactive,–
O=C(O)c1cc(-c2ccccc2)nc2ccccc12,inactive,–
CNC[C@H](O)[C@@H](O)[C@H](O)[C@H](O)CO,inactive,–
O=S(=O)(O)c1cc(S(=O)(=O)O)c2c(N=Nc3ccccc3)c(O)ccc2c1,inactive,–
CCCCCC/C=C/CCCCCCCC(=O)O,inactive,–
O=C(c1cc(O)c(O)c(O)c1)c1ccc(O)c(O)c1O,inactive,–
CN(C)c1ccc(C(=N)c2ccc(N(C)C)cc2)cc1,–,22.5% (inactive)
CCC(C)C=O (stereo not given),inactive,–
COCC(=O)O,inactive,–
CCCCC/C=C\C/C=C\CCCCCCCC(=O)OC,–,19% (inactive)
O=S(=O)(O)CCS,inactive,–
c1ccc2[nH]cnc2c1,inactive,–
Oc1ccc2ccccc2c1N=Nc1ccccc1,–,6.91% (inactive)
Oc1ccc2ccccc2c1,inactive,–
CS(=O)(=O)Nc1ccc([N+](=O)[O-])cc1Oc1ccccc1,inactive,–
CC1Cc2ccccc2N1NC(=O)c1ccc(Cl)c(S(N)(=O)=O)c1 (stereo not given),inactive,–
CC(C)NCC(O)COc1cccc2ccccc12 (stereo not given),inactive,–
O=C1O[C@H](CO)[C@@H](O)[C@H](O)[C@H]1O,inactive,–
